Consider 24 sequences from the OligoGym collection.
Note: reference of the scale not given here.

In this experiment the target is CBR1. The experiment in a line: pooled miR-30 sensor sort-seq; sequence = guide strand. Conditions: shRNA.
For the sequence TTTTCATCGTCACTTCAGCTTG, the sensor-assay potency score (higher = more potent) is -0.702.
Sequence ATTCTGTGCACACATCTCGGGT came in with a sensor-assay potency score (higher = more potent) of -0.951.
The sequence TCAATTAGTAGTACATTAGTGA registered a sensor-assay potency score (higher = more potent) of 0.828.
Sequence TTGTTTTCATCGTCACTTCAGC registered a sensor-assay potency score (higher = more potent) of -0.315.
As to TCAGTGATGGTCTCACTGCGGA, the sensor-assay potency score (higher = more potent) was -1.01.
Next, TAATTCTGTGCACACATCTCGG: -0.638; TTCAGCTTGAATATGAAAGGGT: 0.264.
Regarding ATCGTCGATGTCCAGCTGGTGG, the sensor-assay potency score (higher = more potent) is -1.35.
As for TTACGTAGTCAACTGAGTGCGT, the sensor-assay potency score (higher = more potent) amounted to 0.669.
Regarding TATGACATTGTAAATGCCCTTT, the sensor-assay potency score (higher = more potent) was -0.242.
Turning to TTCAGGAGGATCTTGTCCCCTT, the sensor-assay potency score (higher = more potent) was -0.643.
For the sequence TCTCTGAAACAAATTGTCCATG, the sensor-assay potency score (higher = more potent) is -1.29.
Next, TATTAGAGGGAGTAATTCTGTG: -0.602; TTTGTTTTCATCGTCACTTCAG: 0.571.
TTCTGTGCACACATCTCGGGTA came in with a sensor-assay potency score (higher = more potent) of 0.677.
TAGTACATTAGTGAGTGCTAAT had a sensor-assay potency score (higher = more potent) of -1.35.
On to TCTGTGCACACATCTCGGGTAC, for which the sensor-assay potency score (higher = more potent) was -0.133.
In turn, AATTCTGTGCACACATCTCGGG showed a sensor-assay potency score (higher = more potent) of -0.452.
Next, TTCTCTGAAACAAATTGTCCAT: -0.572; TTATTAGAGGGAGTAATTCTGT: -0.254.
As for TTGAATATGAAAGGGTGTGGGA, the sensor-assay potency score (higher = more potent) turned out to be 0.163.
Sequence TTAGTAGTACATTAGTGAGTGC gave a sensor-assay potency score (higher = more potent) of -0.244.
Turning to TCATCGTCACTTCAGCTTGAAT, the sensor-assay potency score (higher = more potent) is -1.32.
TAAGAGATCATTTTTTTTCTTA yielded a sensor-assay potency score (higher = more potent) of 0.534.
